Here are results for 84 compounds from PubChem BioAssay AID687022 (Broad Institute, 2013).

Structures are written as SMILES. Among all 1,000 compounds or so, about 360 (36%) were called active.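 How the source made its calls: active means Fitted curve of melting temperature shift crosses the 1.0 threshold at or below the sample's highest valid tested concentration; inconclusive means Flat fit with activity 30 to 70, or invalid fit; inactive means Opposite direction, flat within 30, or no crossing.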 The list is a sample of the results.

Chain of Fibroblast growth factor 22 (Homo sapiens) (Q9HCT0 whole entry, looked up): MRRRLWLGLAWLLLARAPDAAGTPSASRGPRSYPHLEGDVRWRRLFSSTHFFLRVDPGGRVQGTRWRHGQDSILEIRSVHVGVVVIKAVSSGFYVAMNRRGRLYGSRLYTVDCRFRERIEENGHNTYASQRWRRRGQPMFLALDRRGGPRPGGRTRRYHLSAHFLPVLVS

This assay has as its target Fibroblast growth factor 22 (Homo sapiens) (UniProt Q9HCT0). Briefly: FGF22 ligand-induced thermal stabilization – biophysical, thermal shift, cherry-pick, FGF22 synaptogenesis inhibitor project, dose response (AID 687022). Further: reference of the scale not given here. The settings on record: recombinant FGF22 thermal shift, SYPRO orange melting; series mostly up to 38 µM.
With `O=C(N[C@@H]1C=C[C@@H](CC(=O)N2CCCCC2)O[C@@H]1CO)c1cccc(F)c1`, the Tm shift activity entry was “inactive”.

Consider `O=C(c1ccccc1F)N1CC(=O)N2[C@@H](CO)[C@H](c3ccc(-c4ccc(F)cc4)cc3)[C@@H]2C1`, for which the Tm shift activity entry was “inactive”.

`Cc1ccccc1-c1ccccc1[C@@H]1[C@@H](C#N)N(C(=O)c2ccccc2)[C@H]1CO`: the Tm shift activity result was “inactive”.

In the case of `CCOC(=O)[C@]12CCCC=C1N(Cc1ccccc1)C(=O)[C@H](CC(=O)NCC1CCCCC1)C2`, the Tm shift activity result is “inactive”.

For `O=C(Nc1ccc2c(c1)OCO2)c1cnn2cccnc12`, the Tm shift activity entry is “inactive”.

In the case of `C[C@H]1CN([C@@H](C)CO)C(=O)c2cc(NC(=O)CCC(F)(F)F)ccc2O[C@H]1CN(C)CC1CC1`, the Tm shift activity result is “inactive”.

Consider `C[C@H]1CN([C@@H](C)CO)C(=O)c2cc(NS(=O)(=O)c3ccccc3)ccc2O[C@@H]1CN(C)C`, for which the Tm shift activity result is “inactive”.

For the compound `C[C@H](CO)N1C[C@H](C)[C@H](CN(C)S(=O)(=O)c2ccc(F)cc2)Oc2ccc(NC(=O)c3ccncc3)cc2C1=O`, the Tm shift activity result is “inactive”.

In the case of `COc1cccc(NC(=O)OCCN2CCN(Cc3ccccc3)CCC2=O)c1`, the Tm shift activity result was “inactive”.

For `O=C(Cn1[nH]c(=O)c2ccccc2c1=O)Nc1cccnc1`, the Tm shift activity entry was “inactive”.

Turning to `COc1ccc(Br)cc1S(=O)(=O)Nc1ncccc1C`, the Tm shift activity result was “inactive”.

Consider `Cc1cccnc1NC(=O)CCCN1C(=O)c2ccccc2C1=O`, for which the Tm shift activity entry was “inactive”.

On to `Cc1ccc(-c2ccc([C@@H]3[C@@H](CO)N4C(=O)CN(C(=O)c5ccc(F)cc5)C[C@H]34)cc2)cc1`, for which the Tm shift activity result was “inactive”.

`Cc1cc(C(=O)O/N=C(\N)c2ccncc2)ccc1[N+](=O)[O-]`: the Tm shift activity result is “inactive”.

On to `Cc1ccc(-n2c(O)c(C=NC3CCS(=O)(=O)C3)c3ccccc3c2=O)cc1C` (centres undefined), for which the Tm shift activity entry was “inactive”.

`COCC(=O)NC[C@H]1[C@H](c2ccc(C3=CCCC3)cc2)[C@@H](CO)N1C(C)=O`: the Tm shift activity entry was “inactive”.

For `C[C@H]1CN([C@@H](C)CO)C(=O)c2cc(NC(=O)Cc3ccccc3)ccc2O[C@H]1CN(C)Cc1ccc2c(c1)OCO2`, the Tm shift activity entry was “inactive”.

Take `COc1cc(OC)cc(C(=O)Nc2nc3ccc(S(C)(=O)=O)cc3s2)c1`: the Tm shift activity result was “inactive”.

With `Cc1ccc(S(=O)(=O)Nc2ccc3c(c2)C(=O)N([C@@H](C)CO)C[C@@H](C)[C@@H](CN(C)C)O3)cc1`, the Tm shift activity result is “inactive”.

With `C[C@@H]1CN([C@H](C)CO)S(=O)(=O)c2ccc(C#CC3CC3)cc2O[C@H]1CN(C)C(=O)c1ccncc1`, the Tm shift activity entry is “inactive”.

Regarding `CC(C)(CNCc1ccccc1)NS(=O)(=O)c1ccc(Cl)cc1`, the Tm shift activity result was “inactive”.

As to `CCCCNC(=O)c1onc(CSc2ccc(C(C)C)cc2)c1C(=O)O`, the Tm shift activity is 0.765% [at 5 µM] (inactive).

For `Cc1noc(C)c1S(=O)(=O)N(C)C[C@H]1Oc2ccc(NS(=O)(=O)c3cccs3)cc2C(=O)N([C@@H](C)CO)C[C@H]1C`, the Tm shift activity result is “inactive”.

As to `COc1ccc(Nc2nnc(-c3ccncc3)s2)cc1Cl`, the Tm shift activity result was “inactive”.

Regarding `CO[C@H](CN(C)S(=O)(=O)c1cccc(Cl)c1)[C@H](C)CN([C@@H](C)CO)S(=O)(=O)c1cccc(Cl)c1`, the Tm shift activity result is “inactive”.

Consider `C[C@@H]1CN([C@@H](C)CO)C(=O)c2cccc(NC(=O)C3CC3)c2O[C@H]1CN(C)Cc1ccncc1`, for which the Tm shift activity entry is “inactive”.

Take `O=C(C[C@@H]1C=C[C@H](NC(=O)Nc2cc(F)ccc2F)[C@H](CO)O1)Nc1ccc(-c2ccccc2)cc1`: the Tm shift activity result was “inactive”.

As for `CCC(=O)N(NC1=NS(=O)(=O)c2ccccc21)S(=O)(=O)c1ccc(C)cc1`, the Tm shift activity result was “inactive”.

In the case of `CC(C)(C)NC(=O)CN(C(=O)CNS(=O)(=O)c1ccc(Cl)cc1)c1ccc2c(c1)OCCO2`, the Tm shift activity result is “inactive”.

Take `O=[N+]([O-])c1cccc(S(=O)(=O)Nc2ccc(S(=O)(=O)Nc3nccs3)cc2)c1`: the Tm shift activity result was “inactive”.

Take `O=[N+]([O-])c1ccc(Cl)c(S(=O)(=O)Nc2ccc(S(=O)(=O)N3CCOCC3)cc2)c1`: the Tm shift activity entry was “inactive”.

Take `CC(=O)c1ccc(NS(=O)(=O)c2ccc(N)cc2)cc1`: the Tm shift activity entry is “inactive”.

In the case of `CC(=O)c1sc(NC(=O)c2cc(=O)c3ccccc3o2)nc1C`, the Tm shift activity result is “inactive”.

On to `CCOc1ccc(N(CC(=O)NCCSc2ccccn2)S(=O)(=O)c2ccc(Cl)cc2)cc1`, for which the Tm shift activity entry is “inactive”.

Turning to `N#C[C@@H]1[C@H](c2ccc(-c3cccnc3)cc2)[C@H](CO)N1C(=O)Nc1ccc(F)cc1`, the Tm shift activity result was “inactive”.

As to `CC(C)C#Cc1cnc2c(c1)C(=O)N([C@H](C)CO)C[C@H](C)[C@H](CN(C)C(=O)c1cnccn1)O2`, the Tm shift activity entry was “inactive”.

Turning to `Cc1noc(C)c1NC(=O)Nc1ccc2c(c1)CC(=O)N([C@@H](C)CO)C[C@H](C)[C@@H](CN(C)Cc1ccc3c(c1)OCO3)O2`, the Tm shift activity entry was “inactive”.

For `CC(C)NC(=O)Nc1ccc2c(c1)C(=O)N([C@H](C)CO)C[C@H](C)[C@@H](CN(C)C(=O)NC(C)C)O2`, the Tm shift activity result was “inactive”.

In the case of `COc1cccc(NC(=O)N2C[C@H](O)COC[C@@H]3O[C@@H](CC(=O)NC4CCC4)CC[C@H]32)c1`, the Tm shift activity result was “inactive”.

As for `CSc1ccc(C(=O)NCC2CCN(C(=O)C(=O)c3cc4ccccc4o3)CC2)cc1`, the Tm shift activity result was “inactive”.

With `COc1ccc(CCNS(=O)(=O)CCNC(=O)c2ccc3c(c2)OCO3)cc1`, the Tm shift activity result is “inactive”.

`C/C(CC(=O)Nc1cccc(Cl)c1Cl)=N\NC(=O)C(=O)NC1CCCCC1`: the Tm shift activity result was “inactive”.

For `O=C(CC1CC1)N1CC2(C1)[C@H](c1ccccc1)[C@H](CO)N2C(=O)c1cnccn1`, the Tm shift activity result was “inactive”.

As to `COCC(=O)Nc1ccc2c(c1)OC[C@@H](C)N(C)C[C@H](C)[C@@H](OC)CN(C)C2=O`, the Tm shift activity entry is “inactive”.

`Cc1ccc(N(C(=O)c2csnn2)C(C(=O)NC2CCCC2)c2ccccn2)c(C)c1` (centres undefined): the Tm shift activity entry is “inactive”.

For the compound `O=C(C1CCCC1)N1CC2(C1)[C@H](c1ccccc1)[C@@H](CO)N2CC1CC1`, the Tm shift activity entry was “inactive”.

For the compound `C[C@H]1CN([C@@H](C)CO)C(=O)c2cc(C3=CCCC3)cnc2O[C@H]1CN(C)C(=O)CN(C)C`, the Tm shift activity entry was “inactive”.

Turning to `Cc1cc(C(=O)Nc2cccc3c2O[C@@H](CN(C)C(=O)NC2CCCCC2)[C@@H](C)CN([C@H](C)CO)C3=O)n(C)n1`, the Tm shift activity entry was “inactive”.

Turning to `Nc1n[nH]c(=S)n1/N=C1/C(=O)Nc2ccccc21`, the Tm shift activity result is “inactive”.

Consider `Cc1ccc(NC(=O)COC(=O)Cn2cnc3c2c(=O)n(C)c(=O)n3C)cc1F`, for which the Tm shift activity result was “inactive”.

With `O=C(COC(=O)CCCOc1ccc(Cl)cc1Cl)NCc1ccccc1`, the Tm shift activity result was “inactive”.

With `O=C(NCC[C@@H]1CC[C@@H](NS(=O)(=O)c2ccccc2)[C@@H](CO)O1)c1ccc2c(c1)OCO2`, the Tm shift activity result was “inactive”.

On to `COCC(=O)N(C)C[C@@H]1Oc2cc(C#C[C@H](C)O)ccc2S(=O)(=O)N([C@@H](C)CO)C[C@H]1C`, for which the Tm shift activity result is “inactive”.

On to `CC(C)(CNS(=O)(=O)c1ccc2c(c1)OCCO2)N1CCOCC1`, for which the Tm shift activity result was “inactive”.

With `Cn1c(=O)[nH]c(=O)c2c1nc(SCC(O)CO)n2CCCc1ccccc1` (centres undefined), the Tm shift activity entry was “inactive”.

In the case of `Cc1[nH]c2ccccc2c1C(=O)C(=O)NCCOc1ccccc1`, the Tm shift activity entry is “inactive”.

Consider `O=[N+]([O-])c1ccc(/C=N/Nc2ccc3ccccc3c2)o1`, for which the Tm shift activity entry was “inactive”.

For the compound `CCOC(=O)[C@@H]1[C@H]2COc3cc(OC)ccc3[C@H]2N2C(=O)N(c3ccc(C)cc3)C(=O)[C@]12C`, the Tm shift activity entry was “inactive”.

As to `C[C@H](CO)N1C[C@H](C)[C@@H](CN(C)C(=O)Nc2cccc3ccccc23)Oc2c(NS(C)(=O)=O)cccc2C1=O`, the Tm shift activity entry was “inactive”.

Take `C[C@H]1CN([C@@H](C)CO)C(=O)c2cc(NC(=O)c3ccncc3)ccc2O[C@@H]1CN(C)S(=O)(=O)c1cn(C)cn1`: the Tm shift activity result is “inactive”.

Regarding `C[C@H]1CN([C@@H](C)CO)C(=O)c2cc(NS(=O)(=O)c3ccccc3)ccc2O[C@@H]1CN(C)Cc1ccc(C(=O)O)cc1`, the Tm shift activity entry is “inactive”.

On to `CCCCn1cnc2c(SCc3cccc(F)c3)nc(N)nc21`, for which the Tm shift activity entry is “inactive”.

For `O=C(COc1ccccc1)NCC(=O)NC1CCCCC1`, the Tm shift activity result is “inactive”.

Consider `O=C(C[C@@H]1CC[C@@H](NC(=O)Nc2cc(F)ccc2F)[C@H](CO)O1)NCCCN1CCOCC1`, for which the Tm shift activity entry is “inactive”.

Regarding `CCOC(=O)Cn1c2ccccc2n2nc(CCC(=O)O)c(=O)nc12`, the Tm shift activity result was “inactive”.

Turning to `COCC(=O)N1C[C@@H]2[C@H](c3ccccc31)[C@H](CO)N2C(=O)c1ccccc1F`, the Tm shift activity result was “inactive”.

As to `COc1ccccc1S(=O)(=O)N(C)C[C@@H]1Oc2cc(C#CCC(C)C)ccc2S(=O)(=O)N([C@@H](C)CO)C[C@H]1C`, the Tm shift activity entry is “inactive”.

As to `O=C(C[C@H]1C[C@@H]2c3cc(NC(=O)NC4CCCC4)ccc3O[C@@H]2[C@H](CO)O1)NCc1ccc2c(c1)OCO2`, the Tm shift activity result was “inactive”.

Regarding `CCCNC(=O)COCc1cc(-c2ccc3c(c2)OCO3)on1`, the Tm shift activity result was “inactive”.

Take `O=C(COC(=O)CSc1ccc([N+](=O)[O-])cc1)NCCC1=CCCCC1`: the Tm shift activity result was “inactive”.

For `O=C(NCC[C@@H]1CC[C@H](NC(=O)C2CCOCC2)[C@H](CO)O1)Nc1ccc(Cl)cc1`, the Tm shift activity result is “inactive”.

`Cc1c(/C=N\NC(=O)c2cccc(F)c2)cnn1C`: the Tm shift activity result is “inactive”.

Take `CC(=O)Nc1ccc(C(=O)N/N=C/c2cc(Br)cc(Br)c2O)cc1`: the Tm shift activity result is “inactive”.

Regarding `Cc1nn(-c2ccccc2)c(Cl)c1/C=N/NC(=O)c1cccnc1`, the Tm shift activity entry was “inactive”.

Consider `COc1ccc(NS(=O)(=O)c2cccc(C(=O)NN=Cc3ccc(OC)c(O)c3)c2)cc1`, for which the Tm shift activity result was “inactive”.

Take `O=C(N/N=C/c1c[nH]c2ccccc12)c1ccc2c(c1)OCCO2`: the Tm shift activity entry is “inactive”.

Consider `COc1ccc(/C=N/NC(=O)c2cccc([N+](=O)[O-])c2)cc1OC`, for which the Tm shift activity result is “inactive”.

On to `CC1CC(CC(=O)NC(=S)Nc2ccccc2Cl)C(=O)O1` (centres undefined), for which the Tm shift activity entry was “inactive”.

For `CNC[C@H]1Oc2ccc(NC(=O)Cc3cn(C)c4ccccc34)cc2C(=O)N([C@H](C)CO)C[C@H]1C`, the Tm shift activity entry is “inactive”.

`COc1ccc(S(=O)(=O)N(C)C[C@@H]2Oc3ccc(NC(=O)Nc4ccccc4)cc3CC(=O)N([C@H](C)CO)C[C@@H]2C)cc1`: the Tm shift activity entry was “inactive”.

Take `CC(=O)Oc1ccc(C(=O)Nc2ccccc2C(=O)N2CCCCC2)cc1`: the Tm shift activity result is “inactive”.

With `COc1ccccc1C(=O)NNC(=O)c1ccc(NC(=O)c2ccccc2)cc1`, the Tm shift activity entry is “inactive”.

Turning to `CCCN(C)C[C@H]1Oc2cc(C#Cc3cccnc3)ccc2S(=O)(=O)N([C@H](C)CO)C[C@@H]1C`, the Tm shift activity entry was “inactive”.

Turning to `C[C@@H]1CN([C@@H](C)CO)C(=O)c2cccc(NC(=O)c3ccc(-c4nccs4)cc3)c2O[C@@H]1CN(C)C`, the Tm shift activity result is “inactive”.
